Source: PubChem BioAssay (National Center for Advancing Translational Sciences (NCATS))
Only some compounds are listed: those with a hit (about 1.7% of all), similar ones and a draw of the others.
GLP1R cytotox – cytotoxic in the GLP-1 receptor inverse agonist counter-screen. HEK293 cAMP-luciferase reporter cells, luminescence, 24 h. Potency, µM (doses to about 38.3 µM), for inactives: at the top dose activity change, negative = inhibition, usual class: inhibitors. AID 624418. 410,000 compounds, 0.13% hits;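 note: loss of luciferase light is scored as toxicity; % is set by controls: 0 for no effect and ±100 for the full control effect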
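Seeding density was 200 cells/uL; after overnight-length (12 h) culture, 23 nL compounds went on for 24 h at 37 °C. Readout used a luciferase detection reagent, luminescence taken after 12 min at room temperature.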
RGS4 inh – inhibitors of human regulator of G protein signaling 4; P49798; Transcreener GDP fluorescence polarization, RGS4-accelerated GTP hydrolysis; Potency, µM (highest dose often 114 µM), without a hit: at the top dose activity change, negative = inhibition, most hits filed as inhibitors; 390,000 compounds, 0.039% hits; AID 504845; note: % is set by controls: 0 for no effect and ±100 for the full control effect; nearly all actives have a fitted effect of over 75% in size
Target sequence (P49798 whole entry, looked up): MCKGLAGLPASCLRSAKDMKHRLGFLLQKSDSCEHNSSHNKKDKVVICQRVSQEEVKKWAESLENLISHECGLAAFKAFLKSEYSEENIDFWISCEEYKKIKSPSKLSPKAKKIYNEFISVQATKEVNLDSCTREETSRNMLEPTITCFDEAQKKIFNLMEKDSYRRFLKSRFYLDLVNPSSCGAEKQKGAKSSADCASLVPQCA
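MLSMR compounds (23 nl, pin-transferred) preincubated 10 min at room temperature with a 500nM (2x) first reagent, then RGS4 at 900nM (2x) plus Transcreener GDP mix added; fluorescence polarization (620/688 nm) read before and after 90 min at 30 °C.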
PTHR1 ag – activates the human parathyroid hormone receptor PTHR1 | Q03431 | HEK293 GP2 PTHR1 cells, GloSensor cAMP luminescence, 1 h | Potency, µM (titrated, usually from 115 µM), without a hit: at the top dose activation, hits mostly activators | 410,000 compounds, 0.075% hits; note: nearly all actives have a fitted effect of over 55% in size
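HEK-293-derived GP2 cells expressing PTHR1 and a GloSensor cAMP reporter, 3,000/well, plated overnight, given luciferin plus IBMX (each 0.5 mM as added) for 1 h at 37 °C, then compound for 1 h at 37 °C. Luminescence was read after 15 min at room temperature.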
GLP-1R agonist – GLP-1 receptor (human) agonism | P43220 | HEK293 GLP-1R CRE-luciferase, luminescence, 4-6 h; cells express a hypersensitive GLP-1R form | Potency, µM (highest dose often 45.6 µM), for inactives: at the top dose activation, actives largely listed as activators | 380,000 compounds, 0.007% hits | AID 624172; note: % of control where 0% means no effect
Target sequence (P43220 whole entry, looked up): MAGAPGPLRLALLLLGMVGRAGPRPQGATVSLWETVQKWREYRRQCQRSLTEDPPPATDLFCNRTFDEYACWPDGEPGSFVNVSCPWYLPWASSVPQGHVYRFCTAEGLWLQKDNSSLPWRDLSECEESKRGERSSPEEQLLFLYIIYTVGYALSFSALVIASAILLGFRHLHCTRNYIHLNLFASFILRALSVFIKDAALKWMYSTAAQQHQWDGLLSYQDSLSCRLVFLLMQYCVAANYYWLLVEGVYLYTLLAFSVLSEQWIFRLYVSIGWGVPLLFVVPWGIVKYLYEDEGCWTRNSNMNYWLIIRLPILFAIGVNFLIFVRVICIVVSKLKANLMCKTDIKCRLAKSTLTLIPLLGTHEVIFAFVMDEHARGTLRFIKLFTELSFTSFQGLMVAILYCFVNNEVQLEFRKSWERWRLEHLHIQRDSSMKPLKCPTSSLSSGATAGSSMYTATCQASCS
GLP-1R inv ag – GLP-1 receptor (human) inverse agonism | HEK293 GLP-1R CRE-luciferase, luminescence, 24 h; GLP-1R form is constitutively active | P43220 | 410,000 compounds, 1.6% hits | AID 624417 | Potency, µM (titrated, usually from 38.3 µM), without a hit: top-dose activity change, negative = inhibition, most hits filed as inhibitors; note: % is set by controls: 0 for no effect and ±100 for the full control effect; nearly all actives have a fitted effect of over 55% in size
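HEK293 cells stably co-expressing a cAMP-responsive luciferase reporter and constitutively active GLP-1R were seeded, incubated 12 h, then exposed to compounds for 24 h at 37 C. Luminescence was read 12 min after detection reagent; inverse agonists lower signal.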
Numbers without * were called inactive; i = inactive; u = inconclusive; x = no result shown; [ ] = remark or other dose. Calls come from the whole dose curve; as a rule, active = well fitted curve in the direction sought with a large enough effect; inconclusive = small, poorly fitted or top-dose-only effect, or another doubt; inactive = no such curve, though single readings can be large; an effect the other way counts as inactive or inconclusive. Potency is the fitted concentration of half-maximal effect.

SMILES	GLP1R cytotox	RGS4 inh	PTHR1 ag	GLP-1R agonist	GLP-1R inv ag
CCOc1ccc(S(=O)(=O)N2CCOCC2)c2ccccc12	-4%	1%	-30%	11%	-4%
O=C1[C@H]2[C@@H](c3ccc(F)cc3)N3C(=O)N(c4ccc(Br)cc4)C(=O)[C@@]3(Cc3ccc(Cl)cc3)[C@H]2C(=O)N1C1CCCCC1	8%	2%	i	-1%	u
COc1cccc(OC)c1C(=O)NC(C)C12CC3CC(CC(C3)C1)C2 (stereo not given)	3%	-42%	i	-5%	8.9µM*
CCN(CC)c1ccc(NC(=O)CN2CCN(CC(=O)Nc3ccc(F)cc3)CC2)cc1	-5%	-25%	i	-2%	13µM*
S=C(NCCN1CCOCC1)N/N=C/c1cccs1	-12%	-4%	i	4%	3.2µM*
O=C(CCC(=O)N1CCN(c2ccc(Cl)c(Cl)c2)CC1)c1ccccc1	5%	-10%	-27%	-5%	11µM*
O=C(c1cnc(N2CCN(c3ccccn3)CC2)c2ccccc12)N1CCN(c2cccc(Cl)c2)CC1	-19%	-11%	-49%	2%	2.2µM*
COc1ccccc1C(CNC(=O)c1cccc(S(=O)(=O)Nc2ccc(C)cc2)c1)N1CCCC1 (stereo not given)	-28%	-24%	-9%	-5%	5.6µM*
CCOC(=O)C1CCN(C(=O)Cn2c(-c3cccs3)cc3cc(Cl)ccc32)CC1	-4%	1%	-64%	x	u
CCCNS(=O)(=O)c1ccc(Oc2ncc(C(F)(F)F)cc2Cl)cc1	-3%	25%	-34%	0%	11µM*
Cc1ccccc1Nc1scc(-c2ccc(Cl)cc2)[n+]1-c1ccccc1C	-19%	-15%[11.4 µM]	-15%	-1%	10µM*
O=C(Nc1ccc(OCC(F)(F)C(F)F)c(C(F)(F)F)c1)c1ccc(Cl)cc1	-21%	8%[11.4 µM]	-13%[57.5 µM]	-9%	3.5µM*
Cc1c(Nc2scc(-c3ccccc3)[n+]2-c2ccccc2)c(=O)n(-c2ccccc2)n1C	8%	-36%	-38%	1%	u
Cc1cccc(-n2c(=O)c3c(c4cc(C)ccc4n3C)n(CC(=O)Nc3ccccc3C(F)(F)F)c2=O)c1	-7%	20%	-24%	x	11%
Cc1ccc(-c2nnc(SCC(=O)Nc3ccccc3F)o2)cc1	-8%	-17%	-91%	-2%	2.2µM*
COc1ccccc1Cc1c(C2CCCCC2)nc2ccc(C)cn12	u	x	-6%	-6%	u
Cc1ccc(-n2c(=O)c3c4c(sc3n(CC(=O)Nc3ccccc3C)c2=O)CCCCC4)cc1C	1%	31%	2%	-1%	14%
CC(C)c1ccc(S(=O)(=O)N2CCC(C(=O)NCC3(N(C)C)CCCCC3)CC2)cc1	-13%	12%	i	-1%	u
O=C(Cn1cc(SCc2ccc(C(F)(F)F)cc2)c2ccccc21)N1CCCCCC1	0%	-1%	-27%	x	7.1µM*
O=C(CCCc1nc(-c2ccco2)no1)Nc1ccccc1[N+](=O)[O-]	4%	12%	u	x	12%
O=C(CCS(=O)(=O)c1ccccc1)N(CCCN1CCOCC1)c1nc2c(F)cccc2s1	10µM*	-7%	-22%	-29%	u
OCCCn1c(-c2ccccc2)csc1=Nc1ccccc1	19%	-13%	-44%	7%	11µM*
O=C(CSc1ccccc1)Nc1ccc(-c2nc3ccccc3[nH]2)cc1	-33%	u	-8%	-1%	u
COc1cc(S(=O)(=O)N2CCCCCC2)c(OC)cc1Br	10%	8%	-26%	2%	4.5µM*
COc1ccc(S(=O)(=O)N2CCOCC2)cc1NC(=O)COC(=O)CCS(=O)(=O)c1ccc(C)cc1	-23%	-8%	i	-11%	1%
SMILES	GLP1R cytotox	RGS4 inh	PTHR1 ag	GLP-1R agonist	GLP-1R inv ag
COc1ccc(N(CCC(=O)Nc2ccccc2F)S(=O)(=O)c2ccc(C)cc2C)cc1	-1%	-2%	-10%	5%	10µM*
O=C(Cc1ccc(Cl)cc1)Nc1ccc(-c2nnc(-c3ccco3)o2)cc1	u	-14%	i	-11%	10µM*
COC(=O)c1cccc(C23CC4(C2)[C@H](CN(C)[C@@H]4c2ccccc2)C3c2ccc(C(F)(F)F)cc2)c1 (stereo not given in full)	9%	15%	i	-3%	-27%
Cc1nc(N2CCN(C)CC2)c2nnn(Cc3ccccc3)c2n1	x	-10%	x	x	x
COc1ccc(N(C(=O)COc2c(C)cccc2C)S(=O)(=O)c2ccc(Cl)cc2)cc1	0%	-11%	-9%	x	10µM*
O=C(N/N=C/c1c[nH]c2ccccc12)C1CC1(c1ccccc1)c1ccccc1 (stereo not given)	u	-25%	-25%	-30%	4.5µM*
O=C(N/N=C/c1ccc(F)cc1)c1cc(-c2ccccn2)nc2ccccc12	-1%	-5%	-16%	-8%	19%
COc1ccc(OCc2cc(C(=O)NCCc3ccccc3)no2)c(Cl)c1	-24%	22%	-6%	10%	4.5µM*
N[C@]1(C(=O)O)CCc2cc(P(=O)(O)O)ccc21	x	212%[56.9 µM]	x	x	x
Cc1ccc(CC(C)(O)CC(C)(O)Cc2ccc(C)cc2)cc1 (stereo not given)	1%	x	-18%	6%	10µM*
Cc1ccc([C@H]2C(C(=O)O)=CC[C@@H](c3ccc(Cl)c(Cl)c3)N2S(=O)(=O)c2ccc(C)cc2)cc1	-11%	-13%	-11%	-2%	10µM*
Cc1ccc(N2CCN(c3nc4ccc(C)cc4n4nnnc34)CC2)c(C)c1	12%	-7%	-13%	x	2%
CCCC(c1nnnn1CC1CCCO1)N1CCN(c2nc3ccccc3s2)CC1 (stereo not given)	-1%	24%	-51%[57.5 µM]	6%	u
O=C(Oc1ccc(N2C(=O)C3C4CCC(C4)C3C2=O)cc1)c1ccco1 (stereo not given)	-4%	5%	i	0%	18%
Cc1cc(O)c2c(C)c(CC(=O)N3CCN(C(=O)C4COc5ccccc5O4)CC3)c(=O)oc2c1 (stereo not given)	12%	16%	-43%	0%	6.3µM*
O=C(CCNC(=O)c1ccc(Br)cc1)OCc1ccccc1Cl	-5%	-20%	-17%	14%	-21%
